Measured values as given in PubChem BioAssay AID651623 (National Center for Advancing Translational Sciences (NCATS), 2012).
Activity calls are given as the source filed them.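 The calls were made as follows: active = inhibition of at least 60% at 114 µM; inconclusive = inhibition from 30% up to below 60% at 114 µM; inactive = inhibition below 30% at 114 µM.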

These compounds were tested against Ubiquitin carboxyl-terminal hydrolase 8 (Homo sapiens) (UniProt P40818) (assay: Inhibitors of USP1/UAF1: SAR in USP8 diubiquitin SDS-PAGE gel assay). Details: USP8 K63 diubiquitin cleavage; series mostly up to 114 µM.
Sequence of Ubiquitin carboxyl-terminal hydrolase 8 (Homo sapiens) (P40818 whole entry, looked up): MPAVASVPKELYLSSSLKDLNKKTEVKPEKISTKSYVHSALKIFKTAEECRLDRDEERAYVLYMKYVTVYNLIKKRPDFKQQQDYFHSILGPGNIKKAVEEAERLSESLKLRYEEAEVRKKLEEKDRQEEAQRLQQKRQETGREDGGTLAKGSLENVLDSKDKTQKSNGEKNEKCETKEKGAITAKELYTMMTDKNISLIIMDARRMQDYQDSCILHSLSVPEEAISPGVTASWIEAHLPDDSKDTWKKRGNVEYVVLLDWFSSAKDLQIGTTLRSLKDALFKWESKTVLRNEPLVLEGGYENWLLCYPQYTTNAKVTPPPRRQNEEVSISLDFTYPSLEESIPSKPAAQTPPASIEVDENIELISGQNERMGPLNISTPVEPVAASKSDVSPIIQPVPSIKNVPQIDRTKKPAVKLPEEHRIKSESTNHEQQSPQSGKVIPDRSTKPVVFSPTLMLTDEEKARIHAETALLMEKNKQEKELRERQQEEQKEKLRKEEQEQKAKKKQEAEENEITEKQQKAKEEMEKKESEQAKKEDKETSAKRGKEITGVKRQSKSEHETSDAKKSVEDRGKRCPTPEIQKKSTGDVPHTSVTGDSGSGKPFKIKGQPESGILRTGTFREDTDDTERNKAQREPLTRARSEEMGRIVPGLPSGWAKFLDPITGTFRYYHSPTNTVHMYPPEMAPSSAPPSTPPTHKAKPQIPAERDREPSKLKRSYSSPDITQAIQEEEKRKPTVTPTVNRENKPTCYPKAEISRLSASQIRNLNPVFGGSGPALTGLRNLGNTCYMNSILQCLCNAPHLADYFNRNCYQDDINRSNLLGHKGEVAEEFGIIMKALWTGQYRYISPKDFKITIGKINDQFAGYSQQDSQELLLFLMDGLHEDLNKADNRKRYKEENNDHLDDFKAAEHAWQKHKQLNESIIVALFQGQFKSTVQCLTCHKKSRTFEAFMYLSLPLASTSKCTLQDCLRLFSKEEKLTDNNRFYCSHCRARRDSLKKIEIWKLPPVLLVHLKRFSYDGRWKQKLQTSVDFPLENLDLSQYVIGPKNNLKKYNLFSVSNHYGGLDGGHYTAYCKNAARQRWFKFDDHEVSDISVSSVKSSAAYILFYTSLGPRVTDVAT
Description: Deubiquitinating enzymes (DUBs) are a class of enzymes that can cleave isopeptide bond formed between the C-terminal carboxylate of ubiquitin and a lysine side-chain amino group on the target protein. Among them, ubiquitin specific proteases (USPs) constitute the largest DUB family. Human USPs are emerging as promising targets for pharmacological intervention because of their connection to a number of human diseases, including prostate, colon and breast cancer (1, 2), pediatric acute lymphoblastic leukemia (3), and familial cylindromatosis (4). The advantage of inhibiting USPs lies in the potential specificity of therapeutic intervention that can lead to better efficacy and reduce nonspecific side effects. In a collaboration between the University of Delaware and the NIH Chemical Genomics Center, a high-throughput screen assay was developed to screen for USP1/UAF1 inhibitors (5). […]
The inhibition assay contains 80 nM USP8, 2 microM K63 linked diubiquitin, and inhibitors at varied concentrations (0.08 microM - 114 microM). […] The intensity of the individual diubiquitin and monoubiquitin band was quantified using Quantity One 4.3.1 (Biorad, Hercules, CA). The percentage of the conversion was determined and used to calculate the reaction rate. […]

SMILES | outcome
Cc1cnc(-c2ccccc2C(C)C)nc1NCc1ccc(-n2ccnn2)cc1 | inactive
